In PubChem BioAssay (NCATS):
Results filed as inconclusive are left out. Activity calls are given as the source filed them. The call rests on the fitted dose curve; in most records, active means well fitted curve in the direction sought with a large enough effect; inconclusive means small, poorly fitted or top-dose-only effect, or effect the other way, or another doubt; inactive means no such curve, though single readings can be large or run the other way.

molecular target: Transient receptor potential cation channel subfamily V member 1 (Homo sapiens) (UniProt Q8NER1); test: HTS Assay for Compounds that Act as Enhancers of the Vanilloid Receptor 1 (AID 488979); details: TRPV1-expressing cells, enhancer of channel activity, stimulated with capsaicin at EC20; series mostly up to 41.7 µM
Text: The transient receptor potential ion channel, family V, number 1, (TRPV1) is one of the most important molecular transducers of painful stimuli and a potential target for analgesic drug development. Although recent clinical trials with orthosteric antagonists have not produced a successful drug because of a hyperthermia side effect and their tendency to block thermal noxious pain, this ion channel is undeniably well placed in the pain pathway, and the idea of blocking pain signals before they enter the CNS is an excellent concept and of proven efficacy when TRPV1 agonists are used. We propose a new approach involving allosteric modulation to impose an activity-dependent constraint within the context of inflammation and tissue damage that would alter the responsiveness of the channel in a way that an orthosteric vanilloid antagonist cannot achieve. We believe that the allosteric modulator approach has not been explored for this target.
The main goal of this proposal is to identify additional, new, potent allosteric modulators of TRPV1 that can be used to investigate TRPV1 function. Our recent report provides evidence of proof of concept, but the compounds are just at the edge of utility in terms of potency. […] The question of whether they can be used as analgesic agents is complex, but if suitable compounds are identified then testing for analgesic properties will be conducted.
Upon TRPV1 activation in TRPV1 cells, the channel opens and extracellular cations flow through the channel into the cytosol. A calcium binding dye (Fluo-8) becomes fluorescent when bound to calcium. This dye is pre-loaded into cells and is used as a marker for calcium influx.
The amount of accumulated calcium is precisely quantified using the FDSS kinetic reader and the calcium dye.
For the HTS assay, freshly prepared cells are plated at a density of 2000/well in 3 ul medium in 1536-well plates and cultured overnight at 35.5C. Cells will be loaded with 1 ul of the homogeneous calcium dye (ABD Bioquest) at room temperature for 40 to 90 minutes. Plates will be loaded into the FDSS kinetic reader and a 1 sec / cycle for 10 second baseline signal will be measured. Compound library will then be added with a pintool at 23 nl and measured kinetically for 3 minutes. This portion of the read is considered the agonist portion of the screen. Following the 3 minutes of incubation, an on board pipettor will deliver 1 ul of capsaicin for a final concentration equal to the EC20. Signal will be measured kinetically for an additional 2 minutes. This portion of the read is considered the allosteric enhancer portion of the screen.
The FDSS reader has a standard filter set capable of measuring calcium bound Fluo-8 (ex=480 and em=520 nm).

Sequence of Transient receptor potential cation channel subfamily V member 1 (Homo sapiens) (Q8NER1 whole entry, looked up): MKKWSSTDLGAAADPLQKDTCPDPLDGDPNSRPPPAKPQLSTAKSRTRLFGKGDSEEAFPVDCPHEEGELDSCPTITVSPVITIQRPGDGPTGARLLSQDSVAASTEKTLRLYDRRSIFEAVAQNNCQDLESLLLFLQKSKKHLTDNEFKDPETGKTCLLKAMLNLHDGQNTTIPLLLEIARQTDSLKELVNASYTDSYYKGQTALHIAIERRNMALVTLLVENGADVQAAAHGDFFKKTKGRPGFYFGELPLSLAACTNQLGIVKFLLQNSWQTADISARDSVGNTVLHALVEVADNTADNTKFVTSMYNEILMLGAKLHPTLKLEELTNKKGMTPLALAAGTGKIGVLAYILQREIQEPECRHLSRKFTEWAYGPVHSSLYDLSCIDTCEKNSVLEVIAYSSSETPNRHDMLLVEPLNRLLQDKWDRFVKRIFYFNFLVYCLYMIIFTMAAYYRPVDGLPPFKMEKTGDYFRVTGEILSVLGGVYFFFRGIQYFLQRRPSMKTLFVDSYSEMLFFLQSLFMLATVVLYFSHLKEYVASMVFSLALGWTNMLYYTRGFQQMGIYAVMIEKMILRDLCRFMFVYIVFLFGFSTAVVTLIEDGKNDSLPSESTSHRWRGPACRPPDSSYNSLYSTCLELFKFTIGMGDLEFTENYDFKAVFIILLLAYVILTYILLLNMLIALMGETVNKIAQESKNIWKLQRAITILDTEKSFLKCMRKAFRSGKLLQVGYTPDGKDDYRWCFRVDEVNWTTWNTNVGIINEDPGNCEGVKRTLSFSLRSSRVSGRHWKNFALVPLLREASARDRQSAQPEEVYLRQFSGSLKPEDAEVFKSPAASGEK

**Q.** `Nc1ccc(-c2ccc3ccccc3n2)cc1` was tested. Which outcome did it give?
**A.** inactive

**Q.** Which outcome does the source give for `Cc1ccc([N+](=O)[O-])cc1S(=O)(=O)N(C)C` here?
**A.** inactive

**Q.** Which outcome does the source give for `COc1cc(N)c(Cl)cc1C(=O)OCCN1CCCCC1` here?
**A.** inactive

**Q.** How did the outcome turn out when `CCSC(=N)N` was run?
**A.** inactive

**Q.** With `COc1cc(C(O)CO)ccc1O` (stereo not given) as the compound, how does the outcome read?
**A.** inactive

**Q.** With `O=[N+]([O-])c1cccc2c(Br)[nH]nc12` as the compound, how does the outcome read?
**A.** inactive

**Q.** For `CNc1cc(NS(=O)(=O)c2ccc(N)cc2)nc(NC)n1`, which outcome is on record?
**A.** inactive

**Q.** With `Nc1ccc(-c2nc3ccc(-c4nc5ccc(N)cc5[nH]4)cc3[nH]2)cc1` as the compound, how does the outcome read?
**A.** inactive

**Q.** `O=c1onc2cnc3ccccc3n12` was tested. Which outcome did it give?
**A.** inactive

**Q.** Which outcome does the source give for `Cc1nc(N=Nc2ccc(C(=O)O)cc2)c(COP(=O)(O)O)c(C=O)c1O` here?
**A.** inactive

**Q.** Which outcome does the source give for `OC[C@H]1O[C@@H](n2cnc3cncnc32)[C@H](O)[C@@H]1O` here?
**A.** inactive

**Q.** With `COc1cccc(OC)c1OCCNCC1CSc2ccccc2O1` (stereo not given) as the compound, how does the outcome read?
**A.** inactive

**Q.** With `O=C(O)c1ccccc1Nc1cccc(OCc2ccc3ccccc3n2)c1` as the compound, how does the outcome read?
**A.** inactive

**Q.** How did the outcome turn out when `c1ccc(C2CN3CCSC3=N2)cc1` (stereo not given) was run?
**A.** inactive

**Q.** With `CCCn1c(=O)c2[nH]c(C3CCCC3)nc2n(CCC)c1=O` as the compound, how does the outcome read?
**A.** inactive

**Q.** `CCCc1c(OCCCOc2ccc(OCC(=O)O)cc2)ccc(C(C)=O)c1O` was tested. Which outcome did it give?
**A.** inactive

**Q.** Which outcome does the source give for `N=C(N)c1ccccc1` here?
**A.** inactive

**Q.** `O=C(O)C1=CCNCC1` was tested. Which outcome did it give?
**A.** inactive

**Q.** With `Nc1ncnc2c1c(-c1ccc(Oc3ccccc3)cc1)cn2C1CCCC1` as the compound, how does the outcome read?
**A.** inactive

**Q.** `COc1cc(CC(=O)O)ccc1O` was tested. Which outcome did it give?
**A.** inactive

**Q.** Which outcome does the source give for `N#Cc1cc2nc(O)c(O)nc2cc1[N+](=O)[O-]` here?
**A.** inactive

**Q.** Which outcome does the source give for `O=C1NC(=O)c2cc(Nc3ccccc3)c(Nc3ccccc3)cc21` here?
**A.** inactive

**Q.** Which outcome does the source give for `CC(=O)N[C@@H](Cc1c[nH]c2ccccc12)C(=O)OCc1cc(C(F)(F)F)cc(C(F)(F)F)c1` here?
**A.** inactive

**Q.** For `COc1ccc(C(=O)NCc2cccnc2)cc1C(=O)NCc1cccnc1`, which outcome is on record?
**A.** inactive

**Q.** `CC1=C(/C=C/C(C)=C/C=C/C(C)=C\C(=O)O)C(C)(C)CCC1` was tested. Which outcome did it give?
**A.** inactive

**Q.** For `COc1ccc(CCN(C)CCc2ccc(OC)c(OC)c2)cc1OC`, which outcome is on record?
**A.** inactive

**Q.** Which outcome does the source give for `O=C1OC(=O)C2C3CCC(O3)C12` (stereo not given) here?
**A.** inactive

**Q.** `NCC(O)(CS(=O)(=O)O)c1ccc(Cl)cc1` (stereo not given) was tested. Which outcome did it give?
**A.** inactive

**Q.** How did the outcome turn out when `N[C@H](C(=O)O)[C@H]1C[C@@H]1C(=O)O` was run?
**A.** inactive

**Q.** How did the outcome turn out when `CC(N)(Cc1ccc(O)cc1)C(=O)O` (stereo not given) was run?
**A.** inactive

**Q.** For `Nc1ccc(N2C(=O)c3ccccc3C2=O)c(Cl)c1`, which outcome is on record?
**A.** inactive

**Q.** Which outcome does the source give for `CC[C@@H]1Cc2cc(O)ccc2C2=C1c1ccc(O)cc1C[C@H]2CC` here?
**A.** inactive

**Q.** How did the outcome turn out when `CC1CNCCN1S(=O)(=O)c1cccc2cnccc12` (stereo not given) was run?
**A.** inactive

**Q.** How did the outcome turn out when `NS(=O)(=O)c1cccc2c1c([N+](=O)[O-])cc1nc(O)c(O)nc12` was run?
**A.** inactive

**Q.** For `COc1cc2c(CCNC(C)=O)c[nH]c2cc1O`, which outcome is on record?
**A.** inactive

**Q.** How did the outcome turn out when `[N-]=[N+]=Nc1ccc(C(=O)CSC[C@H](NC(=O)CC[C@H](N)C(=O)O)C(=O)NCC(=O)O)cc1` was run?
**A.** inactive

**Q.** Which outcome does the source give for `N=C(N)c1ccc(N)cc1` here?
**A.** inactive

**Q.** With `CCCCCCN(CCCCCC)C(=O)Cc1c(-c2ccc(F)cc2)[nH]c2ccccc12` as the compound, how does the outcome read?
**A.** inactive

**Q.** For `CC(N)=NCCCC[C@@H](N)C(=O)O`, which outcome is on record?
**A.** inactive

**Q.** How did the outcome turn out when `CCCn1c(=O)c2[nH]c(-c3ccc(S(=O)(=O)O)cc3)nc2n(CCC)c1=O` was run?
**A.** inactive
